# Results reported in PubChem BioAssay (EPA / NIEHS).
# Inconclusive results are not listed. Activity calls are given as the source filed them. Rule for the calls: active = hit-call score of the fitted dose curve at least 0.9, where 1 is the maximum; inconclusive = response in the unintended direction; inactive = score below 0.9.
# Biological target: human Sirtuin 2 (SIRT2), SIRT2 (gene 22933) (UniProt Q8IXJ6)
# Experiment: NVS_ENZ_hSIRT2: NovaScreen (NVS) Enzymatic Assay for human Sirtuin 2 (SIRT2) (AID 2283217)
# Outline: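 Single-point duplicate screen at 25 uM, then concentration-response (max 50 uM) for chemicals passing threshold. Enzyme activity of recombinant human SIRT2 measured after 1 hr by fluorescence with mobility-shift separation of product; DMSO baseline.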
# Chain of human Sirtuin 2 (SIRT2), SIRT2 (gene 22933) (Q8IXJ6 whole entry, looked up): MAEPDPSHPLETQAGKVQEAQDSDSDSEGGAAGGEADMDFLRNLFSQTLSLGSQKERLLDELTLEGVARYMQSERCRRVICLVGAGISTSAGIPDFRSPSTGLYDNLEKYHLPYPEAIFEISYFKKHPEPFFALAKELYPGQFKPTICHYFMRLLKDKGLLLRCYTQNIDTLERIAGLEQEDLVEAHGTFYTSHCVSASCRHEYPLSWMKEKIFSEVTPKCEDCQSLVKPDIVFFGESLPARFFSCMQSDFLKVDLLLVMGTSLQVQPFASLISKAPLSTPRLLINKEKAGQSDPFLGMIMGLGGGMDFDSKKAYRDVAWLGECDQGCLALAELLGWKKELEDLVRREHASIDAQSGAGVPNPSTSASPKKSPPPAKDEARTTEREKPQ
row,SMILES,outcome
1,CC(C)c1ccc(C(=O)N=C(N)N)cc1S(C)(=O)=O,inactive
2,Cc1nc(-c2ccc3c(c2)CCN(CCC2CCC(NC(=O)/C=C/c4ccc(F)cc4)CC2)CC3)no1 (stereo not drawn),inactive
3,C=CCOC(=O)c1ccccc1C(=O)OCC=C,inactive

# Biological target: human Sirtuin 1 (SIRT1), SIRT1 (gene 23411) (UniProt Q96EB6)
# Experiment: NVS_ENZ_hSIRT1: NovaScreen (NVS) Enzymatic Assay for human Sirtuin 1 (SIRT1) (AID 2283219)
# Outline: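 Cell-free recombinant SIRT1 with a fluorescent substrate; substrate and product separated by electrophoretic mobility shift and read by fluorescence intensity, 1 h after dosing. Primary screen at 25 uM in duplicate; hits re-run in concentration-response up to 50 uM, relative to DMSO.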
# Chain of human Sirtuin 1 (SIRT1), SIRT1 (gene 23411) (Q96EB6 whole entry, looked up): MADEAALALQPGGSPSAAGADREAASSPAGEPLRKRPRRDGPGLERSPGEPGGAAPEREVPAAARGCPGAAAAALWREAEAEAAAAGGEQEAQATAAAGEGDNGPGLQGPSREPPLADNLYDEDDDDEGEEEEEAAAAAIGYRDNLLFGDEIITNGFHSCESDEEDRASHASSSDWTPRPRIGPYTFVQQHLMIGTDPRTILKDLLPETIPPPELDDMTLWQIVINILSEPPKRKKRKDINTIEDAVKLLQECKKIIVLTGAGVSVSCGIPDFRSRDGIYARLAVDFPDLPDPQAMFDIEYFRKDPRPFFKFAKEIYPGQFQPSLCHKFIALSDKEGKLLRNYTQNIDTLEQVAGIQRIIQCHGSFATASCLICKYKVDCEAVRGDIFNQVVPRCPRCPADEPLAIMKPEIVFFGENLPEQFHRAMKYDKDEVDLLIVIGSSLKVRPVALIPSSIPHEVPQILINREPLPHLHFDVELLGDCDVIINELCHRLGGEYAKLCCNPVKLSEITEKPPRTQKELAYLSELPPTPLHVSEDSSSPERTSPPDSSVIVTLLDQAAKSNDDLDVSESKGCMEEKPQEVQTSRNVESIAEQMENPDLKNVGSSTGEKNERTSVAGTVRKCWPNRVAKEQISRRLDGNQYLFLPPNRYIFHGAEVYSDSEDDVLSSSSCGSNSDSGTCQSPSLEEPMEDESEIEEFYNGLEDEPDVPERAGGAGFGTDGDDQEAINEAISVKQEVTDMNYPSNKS
SMILES,outcome,AC50
NCC1(Cc2noc(=O)[nH]2)CCCCC1,inactive,–
CCCCCCCC=O,inactive,–
Cc1cc(NC(=O)C(=O)O)cc(C)c1Oc1ccc(O)c2c1CCC2,–,25 µM (active)
Cc1cccc([N+](=O)[O-])c1C,inactive,–
CC1=C(/C=C/C(C)=C/C=C/C(C)=C/CO)C(C)(C)CCC1,inactive,–
O=C(OCCCCCOC(=O)c1ccccc1)c1ccccc1,inactive,–
Cc1cccc(Nc2cc(Cl)nc(SCC(=O)O)n2)c1C,inactive,–
NCCO,inactive,–
CC(=O)C(C)=CC1C(C)=CCCC1(C)C (stereo not drawn),inactive,–
Cc1nc(-c2ccc3c(c2)CCN(CCC2CCC(NC(=O)/C=C/c4ccc(F)cc4)CC2)CC3)no1 (stereo not drawn),inactive,–
Cc1ccc(C(C)C)c(O)c1,inactive,–
c1cc(-c2ccncc2)ccn1,inactive,–
Cc1c(C(=O)O)c(O)cc2c1C(=O)c1c(O)c([C@@H]3O[C@H](CO)[C@@H](O)[C@H](O)[C@H]3O)c(O)c(O)c1C2=O,inactive,–

# Biological target: human Sirtuin 3 (SIRT3), SIRT3 (gene 23410) (UniProt Q9NTG7)
# Experiment: NVS_ENZ_hSIRT3: NovaScreen (NVS) Enzymatic Assay for human Sirtuin 3 (SIRT3) (AID 2283222)
# Outline: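 Cell-free enzyme assay with recombinant protein and fluorescent substrate, product separated by electrophoretic mobility shift; read 1 hour after dosing. Screened in duplicate at 25 uM, then singleton concentration-response up to 50 uM; loss of signal versus DMSO.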
# Chain of human Sirtuin 3 (SIRT3), SIRT3 (gene 23410) (Q9NTG7 whole entry, looked up): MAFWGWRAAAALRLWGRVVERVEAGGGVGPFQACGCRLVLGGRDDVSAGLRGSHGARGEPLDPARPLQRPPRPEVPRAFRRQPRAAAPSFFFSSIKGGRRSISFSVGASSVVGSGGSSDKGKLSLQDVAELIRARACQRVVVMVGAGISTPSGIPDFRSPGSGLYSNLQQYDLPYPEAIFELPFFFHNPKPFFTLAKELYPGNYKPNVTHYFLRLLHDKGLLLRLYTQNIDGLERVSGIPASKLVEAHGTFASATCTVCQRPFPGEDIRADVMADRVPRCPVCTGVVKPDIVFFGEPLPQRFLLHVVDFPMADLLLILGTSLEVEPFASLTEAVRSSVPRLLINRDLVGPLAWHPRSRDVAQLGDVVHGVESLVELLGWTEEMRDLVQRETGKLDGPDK
SMILES,outcome,AC50
CC(C)c1ccc(C(=O)N=C(N)N)cc1S(C)(=O)=O,inactive,–
CC1(C)CC(N=C=O)CC(C)(CN=C=O)C1 (stereo not drawn),inactive,–
Cc1cccc(Nc2cc(Cl)nc(SCC(=O)O)n2)c1C,inactive,–
COc1cc(-c2nc(NC(=O)c3cc4cc(C)cc(C)c4n3CC(=O)O)sc2CCC2CCCCC2)c(OC)cc1Cl,–,30.3 µM (active)
Cc1nc(-c2ccc3c(c2)CCN(CCC2CCC(NC(=O)/C=C/c4ccc(F)cc4)CC2)CC3)no1 (stereo not drawn),inactive,–

# Biological target: human SRC Proto-Oncogene, Non-receptor Tyrosine Kinase (SRC), SRC (gene 6714) (UniProt P12931)
# Experiment: NVS_ENZ_hSRC: NovaScreen (NVS) Enzymatic Assay for human SRC Proto-Oncogene, Non-receptor Tyrosine Kinase (SRC) (AID 2283223)
# Outline: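 Compounds passing 30% inhibition at 25 uM (duplicate) were titrated to a top concentration of 50 uM. Enzyme activity read by fluorescence with mobility-shift substrate/product separation after 1 h; DMSO baseline.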
# Chain of human SRC Proto-Oncogene, Non-receptor Tyrosine Kinase (SRC), SRC (gene 6714) (P12931 whole entry, looked up): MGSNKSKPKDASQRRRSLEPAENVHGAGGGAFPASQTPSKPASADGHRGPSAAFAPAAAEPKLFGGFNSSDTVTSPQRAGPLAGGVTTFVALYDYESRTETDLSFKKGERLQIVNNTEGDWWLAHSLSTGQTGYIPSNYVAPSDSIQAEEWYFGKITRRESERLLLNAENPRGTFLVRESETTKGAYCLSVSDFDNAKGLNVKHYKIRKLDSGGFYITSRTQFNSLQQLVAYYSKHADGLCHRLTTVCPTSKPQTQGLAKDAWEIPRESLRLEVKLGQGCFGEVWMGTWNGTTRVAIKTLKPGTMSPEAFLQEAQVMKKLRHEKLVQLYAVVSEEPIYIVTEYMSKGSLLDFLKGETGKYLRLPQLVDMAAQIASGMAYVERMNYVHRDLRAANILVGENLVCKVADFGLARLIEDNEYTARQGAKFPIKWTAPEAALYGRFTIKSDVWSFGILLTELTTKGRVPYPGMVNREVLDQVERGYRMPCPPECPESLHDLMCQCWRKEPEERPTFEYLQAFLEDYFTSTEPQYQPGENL
row,SMILES,outcome
1,CC1(C)NC(=O)NC1=O,inactive
2,O=C(OCCCCCOC(=O)c1ccccc1)c1ccccc1,inactive
3,NCCO,inactive
4,Cc1oc(-c2ccccc2)nc1CCOc1cccc2c1ccn2CCC(=O)O,inactive
5,CCCc1cc(=O)[nH]c(=S)[nH]1,inactive

# Biological target: human Vascular Endothelial Growth Factor Receptor 1 (VEGFR1), FLT1 (gene 2321) (UniProt P17948)
# Experiment: NVS_ENZ_hVEGFR1: NovaScreen (NVS) Enzymatic Assay for human Vascular Endothelial Growth Factor Receptor 1 (VEGFR1) (AID 2283226)
# Outline: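 Kinase activity of recombinant human VEGFR1 was read by fluorescence after electrophoretic separation of product from substrate, 1 h post-dosing; initial duplicate single-point testing at 25 uM, followed by concentration-series follow-up, with DMSO as baseline.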
# Chain of human Vascular Endothelial Growth Factor Receptor 1 (VEGFR1), FLT1 (gene 2321) (P17948 whole entry, looked up): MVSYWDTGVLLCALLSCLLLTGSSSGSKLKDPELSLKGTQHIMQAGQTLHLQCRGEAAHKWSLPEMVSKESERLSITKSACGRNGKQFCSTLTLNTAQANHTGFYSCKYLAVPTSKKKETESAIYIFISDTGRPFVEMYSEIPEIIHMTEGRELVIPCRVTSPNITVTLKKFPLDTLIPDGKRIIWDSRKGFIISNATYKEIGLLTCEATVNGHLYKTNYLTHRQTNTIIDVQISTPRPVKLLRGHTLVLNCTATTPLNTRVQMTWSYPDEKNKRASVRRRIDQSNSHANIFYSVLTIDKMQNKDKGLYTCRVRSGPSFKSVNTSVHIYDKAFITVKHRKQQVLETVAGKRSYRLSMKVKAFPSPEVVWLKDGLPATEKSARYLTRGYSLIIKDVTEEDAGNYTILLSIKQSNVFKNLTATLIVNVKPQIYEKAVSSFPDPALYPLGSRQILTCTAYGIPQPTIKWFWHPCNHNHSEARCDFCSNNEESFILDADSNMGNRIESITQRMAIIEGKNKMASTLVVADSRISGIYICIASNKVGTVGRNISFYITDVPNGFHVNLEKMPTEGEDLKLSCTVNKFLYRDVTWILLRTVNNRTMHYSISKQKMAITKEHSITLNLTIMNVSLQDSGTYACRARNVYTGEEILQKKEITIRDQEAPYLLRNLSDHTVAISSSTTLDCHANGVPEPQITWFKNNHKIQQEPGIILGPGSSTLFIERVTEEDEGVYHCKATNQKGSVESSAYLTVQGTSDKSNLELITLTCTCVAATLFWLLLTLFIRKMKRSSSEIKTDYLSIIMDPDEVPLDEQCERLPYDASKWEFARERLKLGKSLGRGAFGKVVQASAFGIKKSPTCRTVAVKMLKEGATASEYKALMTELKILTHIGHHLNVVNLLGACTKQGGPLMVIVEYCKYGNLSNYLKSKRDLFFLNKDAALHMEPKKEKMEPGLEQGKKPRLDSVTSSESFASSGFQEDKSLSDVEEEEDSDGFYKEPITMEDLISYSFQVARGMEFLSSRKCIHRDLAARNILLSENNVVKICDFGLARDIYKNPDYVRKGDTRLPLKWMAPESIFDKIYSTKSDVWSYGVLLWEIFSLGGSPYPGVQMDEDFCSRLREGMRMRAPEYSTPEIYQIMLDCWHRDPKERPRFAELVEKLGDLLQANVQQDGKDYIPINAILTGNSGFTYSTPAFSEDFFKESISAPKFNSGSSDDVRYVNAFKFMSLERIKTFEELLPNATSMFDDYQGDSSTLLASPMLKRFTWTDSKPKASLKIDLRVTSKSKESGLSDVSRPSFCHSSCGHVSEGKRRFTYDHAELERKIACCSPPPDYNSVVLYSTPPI
row,SMILES,outcome
1,CC1=C(/C=C/C(C)=C/C=C/C(C)=C/CO)C(C)(C)CCC1,inactive
2,CCCCc1ccc2c(n1)[C@@H](c1ccc(OC)cc1C[C@H](C)C(=O)O)[C@H](C(=O)O)[C@H]2c1ccc2c(c1)OCO2,inactive
3,CCc1c(C(=O)NN2CCCCC2)nn(-c2ccc(Cl)cc2Cl)c1-c1ccc(Br)cc1,inactive
4,NCCO,inactive
5,Cc1oc(-c2ccccc2)nc1CCOc1cccc2c1ccn2CCC(=O)O,inactive
6,CCCCCCCCCCC,inactive
7,FC(F)(F)C(F)(F)C(F)(F)C(F)(F)C(F)(F)C(F)(F)CCI,inactive
